# Screening results as filed in PubChem BioAssay.
# Giardia killer: kills Giardia lamblia; actives 0.15% (n = 340,000); Giardia lamblia trophozoite viability; activity change, % at 7.66 µM, hits read low; AID 540267; in the data active = activity change below about -80%; inconclusive = between about -30% and that limit;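 note: parasites exposed to compound for two days anaerobically before the ATP read; % is set by controls: 0 for no effect and ±100 for the full control effect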
#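 Media and compound were dispensed first, then trophozoites at 100 cells/well; plates sat 48 hrs at 37 deg C without oxygen before ATP luminescence reagent was added and read after 15-30 min at room temperature.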
# VP16 counter: counter-screen for ROR gamma inhibitors: Gal4-VP16 reporter | Drosophila S2 Gal4-VP16 UAS-luciferase, luminescence, 20 h | Potency, µM (doses to about 53.6 µM), for the others: at the highest dose activity, negative = inhibition, usual class: inhibitors | actives 3.5% (n = 310,000);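 note: Gal4-VP16 expression switched on by copper sulfate through the metallothionein promoter; potency is the fitted concentration of half-maximal effect; % is set by controls: 0 for no effect and ±100 for the full control effect; nearly all actives have a fitted effect of over 50% in size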
# RORg inh: blocks mouse ROR gamma transcriptional activity; actives 5.4% (n = 310,000); Potency, µM (series often up to 53.6 µM), inactives show at the top dose activity change, negative = inhibition, hits mostly inhibitors; Drosophila S2 Gal4-RORgamma UAS-luciferase reporter, 20 h; note: potency is the fitted concentration of half-maximal effect; % is set by controls: 0 for no effect and ±100 for the full control effect; nearly all actives have a fitted effect of over 60% in size
# Target sequence (P51450 whole entry, looked up, the tested form may be a part): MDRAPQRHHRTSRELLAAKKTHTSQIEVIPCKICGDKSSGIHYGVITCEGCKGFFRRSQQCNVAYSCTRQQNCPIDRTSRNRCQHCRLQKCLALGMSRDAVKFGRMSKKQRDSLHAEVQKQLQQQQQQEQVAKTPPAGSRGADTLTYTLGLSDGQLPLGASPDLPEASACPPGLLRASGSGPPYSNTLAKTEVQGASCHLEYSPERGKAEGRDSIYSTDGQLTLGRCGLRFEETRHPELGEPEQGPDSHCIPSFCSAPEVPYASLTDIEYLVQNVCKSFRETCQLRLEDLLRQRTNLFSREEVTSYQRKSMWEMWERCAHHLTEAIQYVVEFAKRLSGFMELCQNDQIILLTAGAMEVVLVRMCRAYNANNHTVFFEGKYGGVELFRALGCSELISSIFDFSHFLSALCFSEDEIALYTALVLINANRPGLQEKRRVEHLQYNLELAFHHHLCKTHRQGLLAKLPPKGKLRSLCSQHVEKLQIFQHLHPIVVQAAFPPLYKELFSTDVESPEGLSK
#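 Luciferase reporter read in Schneider cells carrying Gal4-RORγ (mouse) and UAS-Photinus luciferase; cells given compound 1 h before 700 uM copper sulfate induction, then incubated 20 h at ambient temperature.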
# SW480 rerep: inducers of DNA re-replication in SW480 colon cancer cells | SW480 DNA re-replication, Hoechst DNA content imaging, 48 h | Potency, µM (highest dose often 46.1 µM), inactives show top-dose re-replication activation, usual class: activators | actives 1.8% (n = 340,000); note: potency is the fitted concentration of half-maximal effect; % of control where 0% means no effect; nearly all actives have a fitted effect of over 55% in size
#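 250 cells/well; 23 nL cpd via pin tool; 48 hr, 37 C, 5% CO2; Hoechst 40 min; imager read of total nuclear intensity, ex 405/em 500-530 nm.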
# MCF10A rereplic: induces DNA re-replication in MCF 10a normal breast cells. AID 624296. MCF 10A DNA re-replication, Hoechst nuclear intensity, 48 h. Potency, µM (doses to about 46.1 µM), for inactives: at the top dose activity, positive = re-replication, hits mostly activators. actives 2.9% (n = 350,000); note: potency is the fitted concentration of half-maximal effect; % of control where 0% means no effect; nearly all actives have a fitted effect of over 50% in size
# Chronic BCR inh: inhibitors of chronic active B-cell receptor signaling; ABC-DLBCL IkBa-CBG/CBR reporter, luminescence ratio, 4 h; Potency, µM (titrated, usually from 46.1 µM), without a hit: at the highest dose activity change, negative = inhibition, most hits filed as inhibitors; actives 0.05% (n = 340,000); AID 493014; active = well fitted inhibition curve with a large enough effect in the signal ratio, with a control signal flat, not every such curve was filed as active; inconclusive = small, poorly fitted or top-dose-only effect, or effect the other way, or a change in a side signal; the % refers to the signal ratio;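 note: potency is the fitted concentration of half-maximal effect; plate controls were basal doxycycline-induced cells for no effect and cells given 10 µM MG132 for full effect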
#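 TMD8 human ABC-DLBCL cells with doxycycline-inducible IκBα–green luciferase fusion and unfused red luciferase, in 0.5% FBS medium; compounds up to 46 uM, 4 h at 37C. Green/red luminescence ratio, filter-overlap corrected, fitted to concentration-response curves.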
# Active calls of the source: *; ? = inconclusive; / = no result given; [ ] = remark or other dose. The list is not random: actives were taken first. Their share in the collection is about 8.3%. Unless noted, calls come from the whole dose curve; as a rule, active = well fitted curve in the direction sought with a large enough effect; inconclusive = small, poorly fitted or top-dose-only effect, or another doubt; inactive = no such curve, though single readings can be large; an effect the other way counts as inactive or inconclusive.
SMILES,Giardia killer,VP16 counter,RORg inh,SW480 rerep,MCF10A rereplic,Chronic BCR inh
Cc1ccccc1-c1ncc(CN2CCN(C3CCCCC3)C(CCO)C2)cn1 (centres undefined),-2,?,2%,6%,-2%,?
CCOC(=O)c1cc(-c2ccccc2)nc2ccc(C)cc12,-11,-6%,14%,4%,?,8%
Cc1c(N2C(=O)/C(=C/c3ccc(N(C)C)cc3)N(C)C2=S)c(=O)n(-c2ccccc2)n1C,9,/,/,1%,-13%,/
O=C(N/N=C/c1ccoc1)c1ccccc1O,7,18µM*,10µM*,?,3%,?
CCCSS/C(CCO)=C(/C)N(C=O)Cc1cnc(C)nc1N,/,?,?,?,13µM*,/
COc1ccc2nc(NC(=O)c3ccc([N+](=O)[O-])o3)sc2c1,-97*,11µM*,?,7.3µM*,4.6µM*,?
COc1cc(OC)cc(-c2c(C#Cc3ccsc3)c3cc(-c4ccc5cc[nH]c5c4)ccc3n2C)c1,8,/,/,9%,-1%,1%
CN(C)CCCN(C(=O)c1ccc(S(=O)(=O)N(C)Cc2ccccc2)cc1)c1nc2cc3c(cc2s1)OCO3,3,?,8.9µM*,?,11%,-4%
CCC[C@H](N[C@@H](C)C(=O)N1[C@@H]2CCCC[C@H]2C[C@H]1C(=O)O)C(=O)OCC,/,-11%,-2%,/,/,/
Cc1cc(C)c(NS(=O)(=O)c2ccc(NC(=O)c3cccs3)cc2)c(C)c1,19,?,?,2%,?,5%
CSc1ccccc1NC(=O)CN(C)C(=O)COc1cccc2cccnc12,13,/,/,5.8µM*,?,?
CCN(C(=O)c1ccc(NC(=O)c2ccco2)cc1)c1ccccc1,-19,5%,15%,-7%,2%,11%
CCCCOC(=O)CSC1=C(C#N)C(c2ccccc2OCC)C(C#N)C(=O)N1 (centres undefined),-14,-9%,-13%,10µM*,?,5%
CC1=Nc2cc(C(=O)NCCCN3CCOCC3)ccc2Sc2c(C)ccc(C)c21,13,-15%,13%,16µM*,?,-3%
Cc1nnc(SCC(=O)N2c3ccccc3Sc3ccccc32)n1N,2,-1%,?,23µM*,9.2µM*,0%
COC(=O)C1=C(C)NC(=S)NC1c1ccc(-c2cccc(Cl)c2)o1 (centres undefined),8,?,14µM*,18µM*,?,-4%
Cc1cccc(NC(=O)CSc2nc3ccccc3c3nc(CCn4cncc4C)nn23)c1,/,/,/,/,/,7%
O=C(NCCc1ccc(C(F)(F)F)cc1)C1CCC(=O)N(CCCN2CCCC2=O)C1 (centres undefined),-7,9%,11%,1%,-6%,4%
O=C1c2cc([N+](=O)[O-])cc3cc([N+](=O)[O-])cc(c23)C(=O)N1c1ccccn1,?,-101%,?,21µM*,?,-8%
CCN1C(=O)c2cccc3c(S(=O)(=O)Nc4ccccc4)ccc1c23,3,?,-36%,13%,23µM*,?
Cc1cccc(N2C(=O)c3cccc4c(N(C)CCO)ccc(c34)C2=O)c1,2,-24%,1.3µM*,?,?,?
CC(=O)c1nn(-c2ccccc2)cc1C(=O)c1cccc(Br)c1,18,?,-28%,?,1.6µM*,2%
O=C(COc1ccccc1[N+](=O)[O-])Nc1cccnc1,-20,-6%,0%,0%,-2%,7%
Cc1ccc(NC(=O)Cn2nnc(-c3ccccc3)n2)c(C)c1,/,/,/,/,/,4%
S=c1[nH]nc(Nc2ccccc2Cl)s1,9,0%,7.9µM*,-5%,-3%,?
